Screening results: PubChem, NMMLSC
GSH fluor – compound fluoresces at 488/530 nm on GSH beads; GSH beads flow cytometry, compound fluorescence 488/530 nm; stronger effect = higher value; fluorescence (KMESF) at 10 µM; 0.25% of 190,000 active; AID 1776; in the data active means fluorescence above about 89;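 further: glutathione beads carrying GST-tagged Bcl family fusion proteins plus one bare bead set; values are compound well signal with DMSO vehicle wells as background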
RGS4-Gao reg – human RGS4-Galphao interaction regulation | Multiplexed bead flow cytometry, RGS4-Galphao binding; actives lie on both sides | binding response (% of control), % at 10 µM | 0.33% of 220,000 active | AID 1415 | P09471; in the data active means binding response below about 49% or above about 150%; inactive means in between;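 further: fluorescent Galphao activated with aluminum fluoride binding bead-coupled RGS4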
RGS7-Gao reg – regulators of human RGS7-Galphao interaction; Multiplexed bead flow cytometry, RGS7-Galphao binding; actives lie on both sides; P09471; binding response (% of control), % at 10 µM; 0.35% of 220,000 active; in the data active means binding response below about 49% or above about 150%; inconclusive means no clear call, values can overlap the other calls; inactive means in between;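 further: fluorescent Galphao held in activated GDP-AlF4 state binding bead-coupled RGS7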
RGS16-Gao HTS – RGS16-Galphao interaction regulator (human); binding response (% of control), % at 10 µM; O15492+P09471; AID 1441; bead-based flow cytometry RGS16-Galphao binding, fluorescence; actives lie on both sides; 0.38% of 220,000 active;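 further: Galphao activated by GDP with aluminum fluoride before binding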
Target sequence (O15492 whole entry, looked up): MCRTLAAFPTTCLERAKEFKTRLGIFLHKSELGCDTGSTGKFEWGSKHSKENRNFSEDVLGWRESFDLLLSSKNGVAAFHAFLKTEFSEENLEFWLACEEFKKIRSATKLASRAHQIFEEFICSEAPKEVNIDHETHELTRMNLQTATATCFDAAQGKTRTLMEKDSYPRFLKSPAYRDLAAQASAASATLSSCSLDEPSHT
Target sequence (P09471 whole entry, looked up): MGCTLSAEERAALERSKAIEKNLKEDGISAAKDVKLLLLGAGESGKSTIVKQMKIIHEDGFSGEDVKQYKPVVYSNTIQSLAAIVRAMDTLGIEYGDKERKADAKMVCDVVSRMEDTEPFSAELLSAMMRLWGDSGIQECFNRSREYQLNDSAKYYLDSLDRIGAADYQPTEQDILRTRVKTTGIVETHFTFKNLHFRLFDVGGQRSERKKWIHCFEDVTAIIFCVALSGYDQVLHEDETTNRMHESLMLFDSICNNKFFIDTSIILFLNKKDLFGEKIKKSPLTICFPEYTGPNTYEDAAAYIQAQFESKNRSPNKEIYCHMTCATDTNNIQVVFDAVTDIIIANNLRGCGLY
RGS8-Gao reg – regulators of human RGS8-Galphao interaction; P09471; multiplexed bead flow cytometry, RGS8-Galphao binding; actives lie on both sides; response (percent of control binding), % at 10 µM; 0.34% of 220,000 active; AID 1423; in the data active means response below about 60% or above about 140%; inactive means in between;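 further: Galphao activated as the GDP aluminium fluoride complex binding bead-coupled RGS8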
Avidin fluor – compound fluoresces at 488/530 nm on avidin beads | compound fluorescence 488/530 nm, flow cytometry; stronger effect = higher value | fluorescence (KMESF) at 10 µM | 0.38% of 220,000 active; in the data active means fluorescence above about 47
RGS4-Gao HTS – modulates binding between human RGS4 and Galphao; RGS4–Galpha-o binding response, % at 10 µM; 99% of 1,600 active; shares compounds with RGS16-Gao HTS; multiplexed bead flow cytometry, RGS–Galpha-o binding;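 further: fluorescently labeled Galpha-o bound to GDP with aluminium fluoride binding biotinylated RGS beads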
Avidin counter – biotin-avidin bead binding disruption counter-screen; shares compounds with RGS16-Gao HTS; streptavidin beads, fluorescein-biotin binding, flow cytometry; inhibition, % at 10 µM; 1,700 tested, under 10 active; AID 1783;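 active means inhibition above 50%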;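 further: median green fluorescence of gated singlet beads compared with DMSO control wells; 0% = DMSO wells and 100% = complete loss of bead fluorescence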
RGS8-Gao confirm – confirmation of regulators of human RGS8-Galphao interaction; binding response (% of control), % at 10 µM; shares compounds with RGS16-Gao HTS; bead-based flow cytometry RGS8-Galphao binding, fluorescence; actives lie on both sides; 3% of 1,700 active; in the data active means binding response below about 72% or above about 130%; inactive means in between;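 further: Galphao activated as GDP AlF4 complex before binding bead RGS8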
RGS7-Gao confirm – RGS7-Galphao interaction regulation, single point confirmation; response (percent of control binding), % at 10 µM; 7.8% of 1,700 active; AID 1837; bead-based flow cytometry RGS7-Galphao binding; actives lie on both sides; shares compounds with RGS16-Gao HTS; in the data active means response below about 75% or above about 130%; inactive means in between;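 further: fluorescent Galphao activated with GDP and aluminum fluoride binding bead-coupled RGS7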
RGS16-Gao conf – confirmation of regulators of human RGS16-Galphao interaction. shares compounds with RGS16-Gao HTS. bead-based flow cytometry, RGS16-Galphao binding; actives lie on both sides. response (% of control binding), % at 10 µM. 4% of 1,700 active. AID 1838; in the data active means response below about 74% or above about 130%; inactive means in between;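 further: Galphao activated as the GDP aluminium fluoride complex binding bead-coupled RGS16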
RGS4-Gao confirm – RGS4-Galphao interaction regulation, single point confirmation; shares compounds with RGS16-Gao HTS; RGS4-Galphao binding, multiplexed bead flow cytometry; actives lie on both sides; binding response (% of control), % at 10 µM; 4% of 1,700 active; AID 1840; in the data active means binding response below about 74% or above about 130%; inactive means in between
RGS19-Gao conf – confirmation of regulators of human RGS19-Galphao interaction. shares compounds with RGS16-Gao HTS. bead-based flow cytometry RGS19-Galphao binding; actives lie on both sides. response (percent of control binding), % at 10 µM. 5% of 1,700 active; in the data active means response below about 50% or above about 160%; inactive means in between;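 further: 100% = no compound control and 0% = blank background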
* hit, by the source's call; u = inconclusive; x = no result shown; [ ] = dose if it differs, or a comment. Most compounds without a hit are left out; they make up all but 1.2% or so of the library. Unless noted, how the calls were made is not given here.

SMILES	GSH fluor	RGS4-Gao reg	RGS7-Gao reg	RGS16-Gao HTS	RGS8-Gao reg	Avidin fluor	Avidin counter	RGS8-Gao confirm	RGS7-Gao confirm	RGS16-Gao conf	RGS4-Gao confirm	RGS19-Gao conf	others
O=C(CSc1nnnn1C1CCCCC1)NCc1cccs1	19	102	97	100	100	11	x	x	x	x	x	x
CC(C)NC(=O)COC(=O)/C=C/c1ccco1	6	93	89	96	97	2	x	x	x	x	x	x
COc1ccc(NC(=O)CC2SC(=Nc3ccccc3)NC2=O)c(OC)c1 (stereo unspecified)	23	100	99	93	100	3	x	x	x	x	x	x
CN(C)CCCNC(=O)C(=O)NCC1CCCO1 (stereo unspecified)	25	99	99	100	99	10	x	x	x	x	x	x
CC(C)CC(=O)Nc1cccc(C(C)O)c1 (stereo unspecified)	9	115	203*[activator]	151	90	173*	2	102	106	99	102	137	RGS4-Gao HTS=115*
O=C(Cn1cccc1C(=O)c1ccccc1)NCc1ccc(Cl)cc1	20	101	99	103	100	11	x	x	x	x	x	x
O=C(Nc1cccc2ccccc12)c1cc2c(cc1Br)OCO2	x	100	u	101	103	5	x	x	x	x	x	x
O=C(CN1CCN(S(=O)(=O)c2ccccc2)CC1)NC(=O)NCc1ccco1	x	100	u	96	97	7	x	x	x	x	x	x
Cc1nn(Cc2ccccc2Cl)c2sc(C(=O)Nc3ccccc3N3CCOCC3)cc12	14	97	95	105	100	12	x	x	x	x	x	x
CCNC(=O)CSc1nnc(CN2CCCCCC2=O)n1-c1ccccn1	15	103	103	109	103	26	x	x	x	x	x	x
COCc1cc(C)nc(SCC(=O)Nc2ccc(C)c(C)c2)c1C#N	57	100	99	-63*	102	2	x	x	x	x	x	x	RGS4-Gao HTS=100*
Cc1ccc(NC(=S)N(CCCN2CCCC2)Cc2cccn2Cc2ccc(Cl)cc2)cc1Cl	9	150	165*[activator]	113	117	13	1	104	103	97	103	98	RGS4-Gao HTS=150*
CC(C)CC(=O)NC1(C(F)(F)F)C(=O)N(CC(C)C)C2=C1C(=O)CC(C)(C)C2 (stereo unspecified)	9	165*[activator]	169*[activator]	167	155*[activator]	3	0	96	88	93	94	80
CC(CCOC1=NS(=O)(=O)c2ccccc21)NC(=O)C(=O)Nc1ccccc1 (stereo unspecified)	x	23*	u	42	61	0	2	131*[activator]	556*[activator]	286*[activator]	466*[activator]	211*[activator]
CC(C)CN(C)Cc1c(C(=O)N2CCc3ccccc3C2)nc2ccc(Cl)cn12	13	107	119	113	104	9	x	x	x	x	x	x
O=C(Nc1ccc(Oc2ncnc3cc(Cl)ccc23)nc1)c1cccs1	x	100	u	103	101	6	x	x	x	x	x	x
COc1cc(C(=O)NCC(c2cccs2)N(C)C)cc(Cl)c1OC(C)C (stereo unspecified)	15	116	120	211*[activator]	122	8	2	103	109	105	106	112	RGS4-Gao HTS=116*
